For assay [1], the target named is Progesterone receptor (Homo sapiens) (UniProt P06401). The experiment in a line: qHTS assay to identify small molecule agonists of the progesterone receptor (PR) signaling pathway (AID 1346784; calls by dose curve; note: nearly all actives have a fitted effect of over 30% in size). The procedure, abridged:
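Using charcoal-stripped serum (2%) to limit endogenous steroids, PR-UAS-bla HEK 293T cells received compounds for 16 hr at 37C after 6 hr plating; beta-lactamase FRET fluorescence was recorded following 2 hr substrate loading at room temperature.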
A general note: qHTS replaces the single test concentration by a dilution series.

Assay [2] shares this target. The experiment in a line: qHTS assay to identify small molecule antagonists of the progesterone receptor (PR) signaling pathway (AID 1346795; active = well fitted inhibition curve with a large enough effect in the signal ratio in the repeat runs, not every such curve was filed as active; the % refers to the signal ratio). In a few lines: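 Inhibition of R5020-induced (1 nM final) beta-lactamase reporter signal in PR-UAS-bla HEK293T cells was scored by FRET fluorescence after overnight (16 hr) compound treatment.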
Assay [3] can be described thus: qHTS assay to identify small molecule antagonists of the TGF-beta/Smad signaling pathway - cell viability counter screen (AID 1346824). Note: nearly all actives have a fitted effect of over 50% in size. The procedure, abridged: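 SBE-bla HEK 293T cells were plated overnight at 37 C, then given compounds in DMSO plus TGF-beta1 (added as 0.25 ng/mL solution) for 5 hr. After the bla read, CellTiter-Glo was added to the same wells and luminescence read after 30 min at room temperature.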

The nature of assay [4]: qHTS assay to identify small molecule agonists of the TGF-beta/Smad signaling pathway - cell viability counter screen (AID 1346829). Note: top concentration of the series differs between compounds; nearly all actives have a fitted effect of over 45% in size. The procedure, abridged: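 HEK 293T SBE-bla line, 5 hr compound exposure at 37 C, multiplexed CellTiter-Glo viability read by luminescence.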
Assay [5] in a line: qHTS assay to identify small molecule agonists of the TGF-beta/Smad signaling pathway (AID 1346859; active = well fitted activation curve with a large enough effect in the signal ratio in the repeat runs, not every such curve was filed as active; the % refers to the signal ratio; note: series mostly up to about 77 µM). The procedure, abridged:
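Stable Smad binding element-beta-lactamase HEK 293T cells; 5 hr compound exposure at 37 C under 5% CO2; 2 hr room-temperature substrate step; fluorescence excited at 405 nm, collected at 460 nm and 530 nm.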

In assay [6] the target is Thyrotropin-releasing hormone receptor (Homo sapiens) (UniProt P34981). Nature of the assay: qHTS assay to identify small molecule antagonists of the thyrotropin-releasing hormone receptor (TRHR) signaling pathway (AID 1346877; active = well fitted inhibition curve with a large enough effect in the repeat runs, not every such curve was filed as active; note: series mostly up to about 51 µM). The procedure, abridged: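 Cells (TRHR-HEK293) are plated and kept 18 h at 37 °C/5% CO2. A calcium-sensitive dye is added for 2 h, compound follows for 5 min at room temperature, and TRH is then given at 1 nM final.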
Thyrotropin-releasing hormone receptor (Homo sapiens), sequence (P34981 whole entry, looked up): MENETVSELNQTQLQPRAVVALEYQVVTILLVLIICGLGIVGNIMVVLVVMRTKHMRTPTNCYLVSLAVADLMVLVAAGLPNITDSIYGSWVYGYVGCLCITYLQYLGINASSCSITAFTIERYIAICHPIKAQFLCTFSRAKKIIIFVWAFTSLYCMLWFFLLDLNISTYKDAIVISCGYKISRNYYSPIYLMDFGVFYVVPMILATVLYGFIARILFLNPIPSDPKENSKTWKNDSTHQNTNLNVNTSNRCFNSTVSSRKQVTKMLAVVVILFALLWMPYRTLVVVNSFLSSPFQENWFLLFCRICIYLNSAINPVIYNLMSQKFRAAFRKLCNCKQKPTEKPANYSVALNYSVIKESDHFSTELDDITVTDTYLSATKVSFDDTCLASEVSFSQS

Assay [7] shares this target. Nature of the assay: qHTS assay to identify small molecule agonists of the thyrotropin-releasing hormone receptor (TRHR) signaling pathway (AID 1346891; calls by dose curve;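 note: HEK293 cells expressing TRHR with calcium dye readout; series mostly up to about 58 µM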). In a few lines:
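In 1536-format, 1500 TRHR-Hek293 cells per well grew 18 h, took up calcium dye for 2 h at 37 °C, received compound, and were read kinetically; 15-point titrations, triplicates.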

Assay [8] is described as follows: Human pregnane X receptor (PXR) small molecule agonists, qHTS cell viability counter screen (AID 1346977). Note: nearly all actives have a fitted effect of over 50% in size. In a few lines:
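Readout is CellTiter-Fluor fluorescence from PXR-Luc HepG2 cells. Plated cells rested 5hr, then were treated with compounds for 24hr at 37C and 5% CO2, with reagent present during the last hour.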

Assay [9] in a line: Caspase-3/7 induction in HepG2 cells by small molecules, qHTS assay (AID 1346978). Note: nearly all actives have a fitted effect of over 15% in size. The procedure, abridged:
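Wild-type HepG2 cells (2,000/well) were settled 5 h at 37 C, 5% CO2, then exposed to compounds in DMSO for 17 h. Caspase-3/7 activity was read by luminescence 30 min after adding Caspase-Glo 3/7 reagent at room temperature.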

Assay [10] in a line: Caspase-3/7 induction in CHO-K1 cells by small molecules, qHTS cell viability counter screen (AID 1346979). Note: nearly all actives have a fitted effect of over 35% in size. Note: potency is the fitted concentration of half-maximal effect. The procedure, abridged: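 To flag cytotoxic compounds, treated CHO-K1 wild-type cells were given CellTiter-Fluor at 16hr and read fluorescently after 1hr at 37C; the caspase-3/7 luminescence was measured in these same wells.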
Assay [11] is described as follows: Caspase-3/7 induction in CHO-K1 cells by small molecules, qHTS assay (AID 1346980). Note: nearly all actives have a fitted effect of over 15% in size. The procedure, abridged:
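Wild-type cells were seeded at 1,500 per well and settled 5 hr at 37 C, 5% CO2, then exposed to DMSO-dissolved compounds for 17 hr. Caspase-Glo 3/7 reagent was added, and luminescence was read after 30min at room temperature.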

A short description of assay [12]: Caspase-3/7 induction in HepG2 cells by small molecules, qHTS cell viability counter screen (AID 1346981). Note: nearly all actives have a fitted effect of over 30% in size. Note: potency is the fitted concentration of half-maximal effect. In a few lines:
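Steps: seed 2,000 HepG2 cells per well; incubate 5 hr at 37 C; pin-add compounds in DMSO; incubate 16 hr; add CellTiter-Fluor; after 1 hr at 37 C and 5% CO2, read fluorescence.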

Assay [13] deals with Nuclear receptor subfamily 1 group I member 2 (Homo sapiens) (UniProt O75469). Nature of the assay: Human pregnane X receptor (PXR) small molecule agonists, qHTS assay (AID 1346982). Note: nearly all actives have a fitted effect of over 35% in size. Note: potency is the fitted concentration of half-maximal effect. The procedure, abridged:
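Agonist mode qHTS: PXR-Luc HepG2 cells plated 5 hr before DMSO-dissolved compounds were pinned in, cultured 24 hr at 37 C, 5% CO2; ONE-Glo luminescence readout.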

A short description of assay [14]: qHTS assay to identify small molecule antagonists of the progesterone receptor (PR) signaling pathway - cell viability counter screen (AID 1346798). Note: series mostly up to about 92 µM; nearly all actives have a fitted effect of over 50% in size. In a few lines: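 ATP content as viability readout: CellTiter-Glo luminescence, 30 min room temperature, in PR-UAS-bla HEK293T cells after 16 hr compound/R5020 treatment at 37C and 5% CO2.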
The nature of assay [15]: qHTS assay to identify small molecule agonists of the progesterone receptor (PR) signaling pathway - cell viability counter screen (AID 1346799; calls by dose curve; note: nearly all actives have a fitted effect of over 45% in size). The procedure, abridged:
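Cytotoxicity in PR-bla HEK293T cells: 16 h compound, 37C; CellTiter-Glo added post-FRET read; luminescence after 30 min RT.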

Assay [16] has as its target Cytochrome P450 2D6 (Homo sapiens) (UniProt P10635). Nature of the assay: Cytochrome P450 Family 2 Subfamily D Member 6 (CYP2D6) small molecule antagonists: luciferase reporter qHTS assay (AID 1671196). Note: nearly all actives have a fitted effect of over 50% in size. Note: potency is the fitted concentration of half-maximal effect. The procedure, abridged: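 P450-Glo format: CYP2D6 converts a proluciferin substrate to luciferin in an NADPH-driven reaction lasting 1 h at room temperature. Light output, proportional to CYP2D6 activity, reflects interference by test chemicals.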

In assay [17] the target is Nuclear receptor subfamily 1 group I member 2 (Rattus norvegicus) (UniProt Q9R1A7). Nature of the assay: Rat pregnane X receptor (rPXR) activation by small molecules, qHTS assay (AID 1346983). Note: potency is the fitted concentration of half-maximal effect; nearly all actives have a fitted effect of over 20% in size. The following applies: rPXR luciferase reporter cells, One-Glo luminescence, 24 h; max activation: stronger effect = higher value. In a few lines: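 Cell-based rPXR luciferase reporter assay, 2,000 cells per well, rested 5hr at 37 C before compound addition in DMSO, then 24 hr at 37 C. One-Glo reagent was added and luminescence read after 30 min at room temperature.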
Nuclear receptor subfamily 1 group I member 2 (Rattus norvegicus), sequence (Q9R1A7 whole entry, looked up): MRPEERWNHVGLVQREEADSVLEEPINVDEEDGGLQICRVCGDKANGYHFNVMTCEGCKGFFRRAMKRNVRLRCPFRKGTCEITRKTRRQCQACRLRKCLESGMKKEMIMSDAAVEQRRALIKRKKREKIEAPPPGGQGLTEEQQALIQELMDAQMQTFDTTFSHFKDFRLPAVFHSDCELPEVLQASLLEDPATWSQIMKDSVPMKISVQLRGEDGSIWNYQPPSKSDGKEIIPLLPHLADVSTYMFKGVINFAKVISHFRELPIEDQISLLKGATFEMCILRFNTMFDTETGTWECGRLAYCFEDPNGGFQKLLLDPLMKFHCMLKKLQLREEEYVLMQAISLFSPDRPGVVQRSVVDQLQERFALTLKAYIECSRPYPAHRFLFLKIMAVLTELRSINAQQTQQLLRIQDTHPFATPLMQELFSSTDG

Assay [18] addresses Nuclear receptor subfamily 1 group I member 2 (Homo sapiens) (UniProt O75469). The experiment in a line: CYP3A4 induction through human pregnane X receptor (PXR) by small molecules, qHTS assay (AID 1346984). Note: nearly all actives have a fitted effect of over 40% in size. In a few lines:
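Steps: seed DPX-2 cells, 5 hr at 37C; pin-transfer compounds; 24 hr at 37C; add Luciferin-IPA (3uM final), 3 hr at 37C; add One-Glo, 30 min RT; read luminescence.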

For assay [19] the target is unchanged. The experiment in a line: Human pregnane X receptor (PXR) activation by small molecules, qHTS assay (AID 1346985). Note: potency is the fitted concentration of half-maximal effect; nearly all actives have a fitted effect of over 40% in size. In a few lines: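 DPX-2 cells (HepG2 co-transfected with a PXR response element and a CYP3A4-promoter luciferase construct) were seeded at 2,000 per well, rested 5 hr at 37C, then exposed to DMSO-dissolved compounds for 24 hr. Activation was read as luciferase luminescence.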

Values without a mark were called inactive. Results filed as inconclusive are left out. The source made the active and inactive calls. Unless noted, calls come from the whole dose curve; as a rule, active = well fitted curve in the direction sought with a large enough effect in the repeat runs; inconclusive = weak or mixed curves; inactive = no such curve, though single readings can be large; an effect the other way counts as inactive or inconclusive.

Nuclear receptor subfamily 1 group I member 2 (Homo sapiens), sequence (O75469 whole entry, looked up): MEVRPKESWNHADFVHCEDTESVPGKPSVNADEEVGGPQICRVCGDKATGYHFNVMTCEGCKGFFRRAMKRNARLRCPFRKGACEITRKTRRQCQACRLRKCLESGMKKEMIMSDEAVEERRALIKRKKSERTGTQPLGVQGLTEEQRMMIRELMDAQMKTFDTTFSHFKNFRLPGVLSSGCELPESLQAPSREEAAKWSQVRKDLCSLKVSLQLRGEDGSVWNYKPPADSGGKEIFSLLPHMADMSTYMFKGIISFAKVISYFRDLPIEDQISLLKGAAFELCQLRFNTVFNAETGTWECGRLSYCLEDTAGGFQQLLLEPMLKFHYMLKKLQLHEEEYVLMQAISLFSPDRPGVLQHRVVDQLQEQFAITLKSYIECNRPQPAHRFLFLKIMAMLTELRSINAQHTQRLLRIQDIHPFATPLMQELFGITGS
Progesterone receptor (Homo sapiens), sequence (P06401 whole entry, looked up): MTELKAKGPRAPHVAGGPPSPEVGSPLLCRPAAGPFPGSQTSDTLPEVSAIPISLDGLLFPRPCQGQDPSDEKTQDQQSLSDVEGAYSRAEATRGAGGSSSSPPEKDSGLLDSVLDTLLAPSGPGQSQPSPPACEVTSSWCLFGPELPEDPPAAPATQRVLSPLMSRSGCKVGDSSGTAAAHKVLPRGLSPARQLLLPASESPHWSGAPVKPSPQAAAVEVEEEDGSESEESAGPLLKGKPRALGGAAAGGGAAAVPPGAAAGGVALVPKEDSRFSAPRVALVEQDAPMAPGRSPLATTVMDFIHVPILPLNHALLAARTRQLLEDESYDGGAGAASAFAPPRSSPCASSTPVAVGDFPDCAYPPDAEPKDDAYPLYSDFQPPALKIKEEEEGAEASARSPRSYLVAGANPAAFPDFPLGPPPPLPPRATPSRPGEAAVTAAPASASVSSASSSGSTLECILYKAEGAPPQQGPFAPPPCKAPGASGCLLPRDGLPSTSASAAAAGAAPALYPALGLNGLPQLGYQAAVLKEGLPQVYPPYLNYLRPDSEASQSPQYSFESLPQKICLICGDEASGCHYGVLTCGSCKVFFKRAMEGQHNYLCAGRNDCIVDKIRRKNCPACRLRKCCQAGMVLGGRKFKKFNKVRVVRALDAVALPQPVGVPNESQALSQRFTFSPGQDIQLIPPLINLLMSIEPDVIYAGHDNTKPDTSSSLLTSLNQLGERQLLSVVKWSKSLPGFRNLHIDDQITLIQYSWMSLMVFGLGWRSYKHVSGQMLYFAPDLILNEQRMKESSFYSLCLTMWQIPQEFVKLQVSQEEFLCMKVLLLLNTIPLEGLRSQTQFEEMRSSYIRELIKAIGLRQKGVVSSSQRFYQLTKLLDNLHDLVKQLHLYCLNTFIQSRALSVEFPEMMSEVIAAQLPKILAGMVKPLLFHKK
Cytochrome P450 2D6 (Homo sapiens), sequence (P10635 whole entry, looked up): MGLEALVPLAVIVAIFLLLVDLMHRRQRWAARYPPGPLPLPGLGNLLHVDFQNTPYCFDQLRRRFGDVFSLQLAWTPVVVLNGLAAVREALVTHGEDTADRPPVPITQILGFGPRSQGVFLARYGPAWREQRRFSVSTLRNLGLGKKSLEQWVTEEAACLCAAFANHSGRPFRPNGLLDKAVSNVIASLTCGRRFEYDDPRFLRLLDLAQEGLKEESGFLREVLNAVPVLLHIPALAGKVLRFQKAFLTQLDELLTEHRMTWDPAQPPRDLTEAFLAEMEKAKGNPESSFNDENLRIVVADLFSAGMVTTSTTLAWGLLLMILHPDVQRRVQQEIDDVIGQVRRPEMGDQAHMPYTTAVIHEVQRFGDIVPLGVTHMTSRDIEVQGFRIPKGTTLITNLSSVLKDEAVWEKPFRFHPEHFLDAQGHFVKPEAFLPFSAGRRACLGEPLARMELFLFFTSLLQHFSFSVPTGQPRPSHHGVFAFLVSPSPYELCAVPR

Turning to `O=C1CCCCCCCCCCCC(=O)OCCO1`, the Potency entry in [1], in [2], in assay [3], in assay [5], in assay [7] and in [8] was “inactive” throughout. The Potency entry in [9], in assay [10], in assay [11], in assay [12] and in assay [13] was “inactive” throughout. Also, the molecule was classed as inactive in assay [4] and in [6].
With `CCC(C)c1cc(C(C)(C)C)c(O)c(C(C)(C)C)c1` (stereo not drawn), the Potency result in assay [1], in [14], in [15], in assay [3], in [5] and in [7] was “inactive” each time. The Potency result in [8], in [9], in assay [11] and in [12] was “inactive” throughout. Besides, the result in [4] and in assay [6] was inactive. Further, the Potency in assay [13] is 47.6 µM (active).
Regarding `COC(C)(C)CCO`, the Potency entry in assay [1], in assay [2], in assay [14], in assay [15], in [5] and in [7] was “inactive” each time. In addition, the Potency entry in [8], in [9], in [10], in assay [11], in assay [12] and in [13] was “inactive” throughout. For the same molecule, in assay [16], the Potency entry was “inactive”. Also, the outcome in [6] was inactive.
Consider `COc1cc2c(cc1OC)C(C(C(=O)N(CCc1ccc(OC)c(OC)c1OC)CCc1ccc(OC)c(OC)c1OC)c1ccccc1)=NCC2` (stereo not drawn), for which the Potency result in assay [1], in assay [2], in assay [3], in [5], in [7] and in [9] was “inactive” in each case. For the same molecule, the Potency result in [11] and in [18] was “inactive” in each case. Moreover, the molecule was called inactive in assay [4] and in assay [6]. Moreover, the Potency was 26.6 µM (active) in [10]; 26.6 µM (active) in [12]; 2.66 µM (active) in assay [13]; 2.51 µM (active) in assay [17]; 7.94 µM (active) in [19]; 5.49 µM (active) in [16].
Consider `NC(=O)C(c1ccccc1)(c1ccccc1)[C@@H]1CCN(CCc2ccc3c(c2)CCO3)C1`, for which the Potency result in assay [1], in [14], in assay [15], in assay [5], in [7] and in assay [9] was “inactive” throughout. Besides, the Potency entry in assay [11] and in [12] was “inactive” in each case. For the same molecule, the molecule was classed as inactive in [6]. Besides, in assay [16], the Potency was 0.389 µM (active).
Take `O=C(Nc1ccc(S(=O)(=O)N2CCOCC2)cc1)c1cc(Cl)ccc1NS(=O)(=O)c1ccc(Cl)s1`: the Potency entry in assay [1], in [14], in assay [15], in assay [3], in assay [5] and in assay [7] was “inactive” each time. Further, the Potency result in assay [11], in assay [12] and in assay [16] was “inactive” each time. The molecule was classed as inactive in assay [4] and in assay [6]. Further, in assay [13], the Potency is 9.44 µM (active).
